The list is not random: actives were taken first. Their share in the collection is about 2.9%.
Pol kappa inh = blocks human DNA polymerase kappa activity. Q9UBT6. purified Pol kappa, fluorescent DNA synthesis assay, 10 min. Potency, µM (titrated, usually from 107 µM), actives largely listed as inhibitors. 0.53% of 400,000 active. AID 588579
Target sequence (Q9UBT6 whole entry, looked up): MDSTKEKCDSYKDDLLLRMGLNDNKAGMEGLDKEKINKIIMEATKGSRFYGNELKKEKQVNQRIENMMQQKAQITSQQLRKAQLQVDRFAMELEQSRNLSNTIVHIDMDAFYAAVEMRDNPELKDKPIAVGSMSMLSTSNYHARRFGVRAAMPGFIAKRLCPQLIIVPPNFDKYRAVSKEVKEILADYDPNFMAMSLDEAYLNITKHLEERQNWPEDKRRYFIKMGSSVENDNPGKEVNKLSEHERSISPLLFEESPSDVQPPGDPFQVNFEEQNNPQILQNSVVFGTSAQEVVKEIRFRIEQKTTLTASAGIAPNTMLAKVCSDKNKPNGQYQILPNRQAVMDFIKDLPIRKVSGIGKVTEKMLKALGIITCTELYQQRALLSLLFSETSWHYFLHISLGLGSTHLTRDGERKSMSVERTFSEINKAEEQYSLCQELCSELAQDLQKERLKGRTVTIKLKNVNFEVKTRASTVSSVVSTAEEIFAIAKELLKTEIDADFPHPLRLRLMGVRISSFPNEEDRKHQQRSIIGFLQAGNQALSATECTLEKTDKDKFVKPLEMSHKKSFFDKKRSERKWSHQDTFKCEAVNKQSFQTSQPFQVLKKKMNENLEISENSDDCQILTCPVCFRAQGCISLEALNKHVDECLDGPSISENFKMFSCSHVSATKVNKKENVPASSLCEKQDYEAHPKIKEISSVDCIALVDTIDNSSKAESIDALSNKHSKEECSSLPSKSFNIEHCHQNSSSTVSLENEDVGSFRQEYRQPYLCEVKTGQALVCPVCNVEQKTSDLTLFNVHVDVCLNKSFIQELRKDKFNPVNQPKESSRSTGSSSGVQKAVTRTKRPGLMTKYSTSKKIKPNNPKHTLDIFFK
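Kinetic fluorescence screen: compound preincubated 15 min RT with 10 nM enzyme; 50 nM substrate (final) initiates; reads at 0/10 min.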
Pol iota inh = inhibitors of human DNA polymerase iota. Potency, µM (titrated, usually from 115 µM), actives largely listed as inhibitors. Pol iota fluorescent replication assay, 10 min. 1% of 390,000 active
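Pol iota at 10 nM preincubated 15 min with compounds at room temperature; reaction started with fluorescent substrate, 50 nM final. Fluorescence read kinetically at 0 and 10 min; buffer-only wells as negative control.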
ALOX12 inh = blocks human arachidonate 12S-lipoxygenase | P18054 | purified 12hLO, xylenol orange hydroperoxide absorbance | Potency, µM (titrated, usually from 108 µM), usual class: inhibitors | 1.1% of 580,000 active | AID 1671190
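Purified human 12hLO at 150 nM in 25 mM Hepes, 0.01% Triton X-100, pH 7.0, preincubated 15 min at room temperature with compound. Reaction started with 40 uM arachidonic acid, 30 min at room temperature. Hydroperoxide measured by Fe-xylenol orange, 573/405 nm absorbance ratio.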
PI5P4K alpha inh = blocks human PI5P4K alpha kinase activity | 1.2% of 330,000 active | PI5P4Kalpha enzyme, ADP-Glo luminescence, 60 min; hits give low values | AID 652105 | max response, % | P48426; active = max response of -50% or lower; inconclusive = between -30% and -50%; inactive = -30% or higher; also: value at the top dose of about 77 µM
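Controls without substrate or without enzyme flank wells where PI5P4Kalpha converts substrate using 5 microM ATP (final). Incubation lasts 60 minutes at room temperature; ADP formed is read by ADP-Glo luminescence.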
POLB inh = inhibitors of human DNA polymerase beta. P06746. Pol beta primer extension/strand displacement, fluorescence kinetic. Potency, µM (titrated, usually from 114 µM), usual class: inhibitors. 1.3% of 340,000 active. AID 485314
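Pol beta (10 nM) and compounds were preincubated 15 min at room temperature, then 50 nM substrate (final) started primer extension/strand displacement. Reads were taken at 0 and 10 min; concentration-response data were fitted to a four-parameter Hill equation.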
Pol eta inh = inhibitors of human DNA polymerase eta; Q9Y253; recombinant Pol eta, fluorescent DNA replication assay; Potency, µM (titrated, usually from 114 µM), actives largely listed as inhibitors; 1.2% of 390,000 active
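Fluorescent replication assay: 50 nM final substrate added after a 15 min room-temperature compound preincubation with 10 nM enzyme. Signal taken at 0 min and again at 10 min.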
Numbers stand for hits; – = inactive; ? = inconclusive; · = no result shown; ! = not active in a repeat; [ ] = remark or other dose. Unless noted, calls follow the shape of the dose curve; as a rule, active = well fitted inhibition curve with a large enough effect; inconclusive = small, poorly fitted or top-dose-only effect, or another doubt; inactive = no such curve, though single readings can be large or run the other way.

SMILES	Pol kappa inh	Pol iota inh	ALOX12 inh	PI5P4K alpha inh	POLB inh	Pol eta inh
O=C(CC[C@@H]1CNC(=O)[C@@H]2C[C@H](NC(=O)c3ccccc3)CN12)NCc1ccc(F)cc1	·	·	32µM	·	·	·
CC1=CC(C)(C)N2C(=O)C(=Nc3ccc(O)cc3)c3cccc1c32	–	7.9µM	?	?	–	20µM
Cc1ccc(S(=O)(=O)Nc2ccc(S(=O)(=O)Nc3ccccc3)cc2[N+](=O)[O-])cc1	·	·	25µM	·	·	·
O=[N+]([O-])c1ccc(S(=O)(=O)NCC(c2ccco2)N2CCc3ccccc3C2)cc1 (centres undefined)	–	–	14µM	–	·	–
COc1cccc2sc(NN)nc12	–	–	?	–	–	–
Cc1ccc(CN(C)CC(=O)NC(=O)NC2CCCC2)cc1	·	·	–	·	·	·
Cc1noc(-c2ccc(OC3CN(C(=O)CCCc4ccccc4)C3)cc2)n1	·	·	–	·	·	·
CC(=O)Nc1ccc(/C(N=Nc2ccccc2)=N/N=C(N)N)cc1	–	–	40µM	–	·	–
O=c1nc(/C=C/c2cc([N+](=O)[O-])ccc2Cl)cc(C(F)(F)F)[nH]1	–	?	?	–	–	22µM
O=C(CCc1ccnc(N2CCCC2)c1)N1CCN(c2cccc(Cl)c2)CC1	·	·	–	·	·	·
O=C(/C=C/c1ccccc1Cl)c1cccc(O)c1	·	·	–	·	·	·
CCN(CC)CCNC(=O)c1ccc2c(c1)n(Cc1cccc(F)c1)c(=O)c1ccnn12	·	·	–	·	·	·
CCNc1nc(-c2ccc(NC(C)=O)cc2F)cs1	·	·	7.08µM	·	·	·
NS(=O)(=O)c1cccc(NC(=O)CSc2nc3nc(-c4cccs4)cc(C(F)(F)F)c3c(=O)[nH]2)c1	–	–	?	-55	–	40µM
COc1cccc(NC(=O)CN(C)C(=O)c2cc(-c3ccc(C)o3)nc3ccccc23)c1	–	–	–	–	·	–
COc1ccc([C@@H]2C[C@H](c3ccccc3)Oc3cc(C)cc(C)c32)cc1	–	–	1.12µM	–	–	–
CCCCC(C)/C=C(C)/C=C(\C)C(=O)NC1=CC(O)(/C=C/C=C/C=C/C(=O)NC2=C(O)CCC2=O)C2OC2C1=O (centres undefined)	26.7µM	·	?	·	·	·
COc1ccc(C2CC23CCC2(CC2c2ccc(OC)cc2)C3=O)cc1 (centres undefined)	·	·	–	·	·	·
CCOc1ccc(NC(=O)CSc2nc(C3CC3)nc3ccccc23)cc1	–	–	–	–	–	–
Cc1cc(C)nc(NC(=O)Nc2cccc(Cl)c2C)c1	·	·	–	·	·	·
O=C(/C=C/c1ccco1)NCc1ccc(F)cc1	–	–	31.6µM	–	–	–
COc1ccc(NS(=O)(=O)c2ccc(O)c(NC(=O)c3ccc(S(=O)(=O)N4CCCC4)cc3)c2)cc1	–	–	–	–	–	?
CN(Cc1ccccc1)Cc1nc2c(n1Cc1ccccc1)C(=O)N(Cc1ccccc1F)CCN2	·	·	–	·	·	·
Cc1ccc(-n2cccc2/C=C2/NC(=O)N(CC(=O)Nc3cccc(C)c3)C2=O)cc1	–	–	?	–	?	–
CCOc1ccccc1NC(=O)Cn1c(=O)n(CCCCC(=O)NCCCOC)c(=O)c2ccccc21	–	–	–	·	–	–
SMILES	Pol kappa inh	Pol iota inh	ALOX12 inh	PI5P4K alpha inh	POLB inh	Pol eta inh
Cc1ccc(OCC(O)Cn2c(C)cc(=O)n3ncnc23)cc1 (centres undefined)	·	·	–	·	·	·
O=Cc1ccc(-c2nc3ccccc3s2)o1	–	–	–	–	–	–
CC(C)(C)c1ccc(OCCNC(=S)Nc2ccccc2)cc1	–	–	44.7µM	–	–	–
CN(Cc1ccccc1)S(=O)(=O)c1cccs1	–	–	–	·	–	–
CN(C(=O)c1cc2sccc2n1C)C1CCCCC1	–	–	–	·	–	–
COc1ccc2c(-c3ccccc3)cc(N3CCOCC3)nc2c1	–	–	1.8µM	–	–	–
COc1ccc2c(c1)Cc1sc(NC(=O)c3cccc(C)c3)nc1-2	–	8.9µM	?	·	–	·
COc1ccc2nc(N3C(=O)C(O)=C(C(=O)c4ccco4)C3c3ccc(OC)c(OC)c3)sc2c1 (centres undefined)	·	·	40µM	–	·	–
O=C(Nc1ccc(F)cc1)C1C(c2ccccc2)C1(Cl)Cl (centres undefined)	–	–	7.1µM	–	–	–
COC(=O)c1ccc(/C=C/c2nc3ccc(OC)cc3s2)cc1	·	·	–	·	·	·
C=CCOc1ccc(/C=C\c2nc(O)c([N+](=O)[O-])c(=O)[nH]2)cc1OC	?	50µM	·	?	–	25µM
NC(=O)c1ccc(S(=O)(=O)N2CCN(c3nc(-c4cccnc4)nc4ccccc34)CC2)cc1	·	·	–	·	·	·
CNc1c(NC(=O)Nc2ccc(F)cc2)c(=O)oc2ccccc12	·	·	10µM	·	·	·
O=c1c(O)c(-c2ccc(O)cc2O)oc2cc(O)cc(O)c12	4.2µM	4µM	?	·	4.5µM	7.9µM
O=C(Nc1ccccc1)N1CCC(N2CC(OCC3CC3)C23CCOCC3)CC1 (centres undefined)	·	·	–	·	·	·
O=C(O)CCC(=O)N1N=C(c2ccc(F)cc2)CC1c1ccc2nccnc2c1 (centres undefined)	·	·	–	·	·	·
COc1ccc2c(c1)Cc1sc(NC(=O)c3ccc(Cl)cc3)nc1-2	?	22µM	?	·	–	–
CC(=O)N1CCOc2cc(S(=O)(=O)Nc3c(C)cccc3C(C)C)c(Cl)cc21	–	79.4µM	?	·	–	–
O=C(Nc1ccccc1SC1CCCC1)c1ccco1	·	·	–	·	·	·
CS(=O)c1ccc(C(=O)Nc2ccc(N3CCOCC3)cn2)cc1 (centres undefined)	·	·	–	·	·	·
[N-]=[N+]=Nc1ccc(C(=O)CSC[C@H](NC(=O)CC[C@H](N)C(=O)O)C(=O)NCC(=O)O)cc1	?	28.2µM	·	·	?	?
Cc1cccc(-n2c(SCC(=O)N3CCOCC3)nc3ccccc3c2=O)n1	·	·	–	·	·	·
CCCNc1c(NC(=O)c2ccc(CC)cc2)c(=O)oc2ccccc12	·	·	–	·	·	·
Cn1cccc1-c1cc(C(=O)N/N=C/C=C/c2ccccc2)[nH]n1	?	?	–	–	10µM	–
Cc1cc(C(=O)NC(=S)Nc2ccccc2N2CCOCC2)ccc1[N+](=O)[O-]	–	–	28.2µM	–	–	–
SMILES	Pol kappa inh	Pol iota inh	ALOX12 inh	PI5P4K alpha inh	POLB inh	Pol eta inh
O=c1c2c3c(sc2nc2n1CCCCC2)CCC3	–	–	–	–	32µM	–
CCOC(=O)C1Nc2ccccc2C2C(O)C(O)CC12 (centres undefined)	–	25µM	–	–	·	–
Cc1nnc(N2C(=O)C(O)=C(C(=O)c3ccco3)C2c2ccc(C(C)(C)C)cc2)s1 (centres undefined)	–	–	7.9µM	–	–	–
CN(/N=C/c1ccc(-c2ccc([N+](=O)[O-])cc2)o1)c1ccccc1	–	–	–	–	–	–
O=c1c(Cl)c(NCCCO)cnn1-c1nc2ccccc2[nH]1	–	?	–	?	–	–
COC(=O)CSC1=C(C#N)C(c2ccc(C)o2)CC(=O)N1 (centres undefined)	–	–	–	–	–	–

Assay outcomes from PubChem.
